Source: PubChem
Cycloheximide cs: affects cycloheximide protein synthesis inhibition readout, counter-screen | cell reporter, cycloheximide protein synthesis inhibition counterscreen | max response, % | AID 2314 | hit rate 12% among 300,000; in the data active = max response mostly above about 13%, no sharp cut-off; inactive = mostly below about 14%; also: read at 38.3 µM for the half of the compounds with a filed dose; 0% is about no effect
TbPYK inhibitor: T. brucei pyruvate kinase inhibition. hit rate 0.12% among 410,000. Q57TT1. Potency, µM (doses to about 76.8 µM), for the others: at the top dose activity, negative = inhibition, actives largely listed as inhibitors. AID 624173. TbPYK enzyme, Kinase-Glo Plus ATP luminescence, 45 min; also: potency is read from the fitted curve at half-maximal effect; % is scaled to controls: 0 for no effect and ±100 for the full control effect; nearly all actives have a fitted effect of over 50% in size
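Luminescent Kinase-Glo Plus end-point after 45 min room-temperature reaction of T. brucei pyruvate kinase started with 130 uM ADP (final). Buffer TEA 50 mM pH 7.2 with KCl, MgCl2, BSA, Tween-20; titration-based qHTS with fitted concentration-effect curves.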
RE007 growth inh: less growth of the S. pombe RE007 Vpr strain. S. pombe RE007 Vpr strain, BacTiter-Glo ATP luminescence, 24 h. Potency, µM (series often up to 92.2 µM), inactives show top-dose activity change, negative = less growth, actives largely listed as inhibitors. hit rate 0.21% among 360,000. AID 651644; active = well fitted falling curve with a large enough effect; inconclusive = small, poorly fitted or top-dose-only effect; inactive = no such curve, though single readings can be large or run the other way; also: potency is read from the fitted curve at half-maximal effect; % is scaled to controls: 0 for no effect and ±100 for the full control effect; nearly all actives have a fitted effect of over 50% in size
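Fission yeast strain RE007, carrying one chromosomally integrated HIV-1 vpr copy, was seeded at OD 0.01 in PMG+AL medium with 23 nL pinned compound. After 24 h at 30 °C and 99% humidity, viability was read by BacTiter-Glo luminescence.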
LmPK inh: LmPK (Leishmania mexicana) enzyme inhibition | AID 1721 | Potency, µM (doses to about 57.5 µM), for inactives: at the highest dose activity change, negative = inhibition, actives largely listed as inhibitors | Q27686 | hit rate 0.37% among 290,000 | purified LmPK, Kinase-Glo ATP luminescence, 1 h; also: potency is read from the fitted curve at half-maximal effect; % is scaled to controls: 0 for no effect and ±100 for the full control effect
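In 50 mM imidazole pH 7.2 with 7 mM MgCl2, LmPK (0.1 nM) turned over PEP (0.5 mM) and ADP (0.1 mM) for 1 h at room temperature. Luciferase read-out of ATP.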
Giardia FBPA inh: blocks Giardia fructose-bisphosphate aldolase activity | A8B2U2 | purified Giardia FBPA | Potency, µM (titrated, usually from 59.6 µM), inactives show at the top dose activity, negative = inhibition, actives largely listed as inhibitors | hit rate 0.71% among 290,000; also: potency is read from the fitted curve at half-maximal effect; % is scaled to controls: 0 for no effect and ±100 for the full control effect; nearly all actives have a fitted effect of over 55% in size
Target sequence (A8B2U2 whole entry, looked up): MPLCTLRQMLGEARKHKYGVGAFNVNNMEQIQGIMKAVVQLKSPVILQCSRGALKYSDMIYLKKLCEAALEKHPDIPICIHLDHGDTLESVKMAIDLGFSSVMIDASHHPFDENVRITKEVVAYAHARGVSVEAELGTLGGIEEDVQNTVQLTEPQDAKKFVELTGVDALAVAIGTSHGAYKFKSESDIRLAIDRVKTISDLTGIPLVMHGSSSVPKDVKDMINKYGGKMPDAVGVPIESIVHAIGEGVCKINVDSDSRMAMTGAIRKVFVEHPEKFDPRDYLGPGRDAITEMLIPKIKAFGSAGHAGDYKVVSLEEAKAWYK
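40 nM FBPA preincubated 10 min at RT with compound (up to 57.5 uM final), then substrate plus GAPDH/TPI/NAD/arsenate coupling and diaphorase/resazurin added. Fluorescence read after 20 min at RT, 525/598 nm.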
Shiga toxin inh: Shiga toxin inhibition; Vero cells, Shiga toxin protein synthesis inhibition reporter; inhibition, % at 38.7 µM; hit rate 9.2% among 290,000; in the data active = inhibition mostly above about 28%, no sharp cut-off; inactive = mostly below about 43%; also: 0% is about no effect
The depositor's hits bear a star; ? = inconclusive; nt = not tested or not shown; [ ] = dose if it differs, or a comment. The sample as a whole holds a higher share of hits than the screen did. Unless noted, calls follow the shape of the dose curve; as a rule, active = well fitted curve in the direction sought with a large enough effect; inconclusive = small, poorly fitted or top-dose-only effect, or another doubt; inactive = no such curve, though single readings can be large; an effect the other way counts as inactive or inconclusive.

SMILES	Cycloheximide cs	TbPYK inhibitor	RE007 growth inh	LmPK inh	Giardia FBPA inh	Shiga toxin inh
NC(=O)CSc1ncc2c(n1)-c1ccccc1N(Cc1ccccc1)S2(=O)=O	nt	-2%	nt	nt	nt	nt
O=C(N/N=C/c1ccccn1)NC12CC3CC(CC(C3)C1)C2	39*	-3%	-5%	1%	20%	70*
Cc1ccc(-c2nc3ccccc3s2)cc1NC(=S)NC(=O)/C=C/c1ccco1	29*	-6%	-3%	4%	6%	63*
NC(=O)Cn1cc(/C=N/NC(=O)c2ccc(Cn3cc(Cl)cn3)o2)c(-c2ccccc2)n1	7	-4%	-8%	-10%	nt	-4
COc1cc(C=C2C(=O)c3ccccc3C2=O)cc(OC)c1OC	9	-29%	6%	3%	7%	34
CC1(C)CC(=O)c2cnc(NC(=O)CSc3nc4ccccc4o3)nc2C1	16*	-2%	12%	-1%	0%	55
CN(C)c1ccc(N=c2sc3ccccc3n2C)cc1	54*	?	-22%	9%	?	89*
CCc1ccc(NC(=O)CC2C(=O)OCCN2CC)cc1 (centres undefined)	nt	-7%	nt	nt	nt	nt
Cc1ccc(-c2cc3nn(-c4ccccc4)c(N)c3c(=O)o2)cc1	40*	-2%	-17%	5%	1%	76*
CCOC(=O)c1sc(NC(=O)c2cc3ccccc3o2)nc1C	40*	1%	-17%	-1%	2%	61*
CC(=O)c1cc2c(cc1NC(=O)Cc1c(C)noc1C)OCO2	nt	-2%	-10%	nt	nt	nt
COc1ccc(NC(=S)Nc2ccc3snnc3c2)cc1	24*	-12%	4%	6%	?	34*
CC(=O)Nc1nnc(/C=C/c2cccc([N+](=O)[O-])c2)s1	5	-4%	12%	-1%	16%	5
CC(C)(C)c1cc[n+](/C(C(=S)Nc2ccccc2F)=C(/[O-])c2ccc3c(c2)OCCO3)cc1	23*	-21%	-23%	-5%	?	50
CCOC(=O)N/N=C/c1ccccc1F	33*	1%	-28%	-24%	1%	83*
CC(=O)Nc1cccc(C(=O)OCCCOc2ccc(F)cc2)c1	32*	-2%	6%	0%	-7%	58*
CCOC(=O)CCNC(=O)c1ccc2nc(C3CCCCC3)oc2c1	17*	0%	-6%	3%	5%	27
Cc1c(C(=O)N/N=C/c2ccc(N(C)C)cc2)[nH]c2ccc(Cl)cc12	1	3%	6%	-2%	7%	-1
Cc1cc(C)n2nc(SCC3COc4ccccc4O3)nc2n1 (centres undefined)	51*	-11%	18%	-3%	-15%	89*
NC(=O)NC(CC(=O)OCC(=O)Nc1nnc(-c2ccccc2)o1)c1ccc(Cl)cc1 (centres undefined)	nt	-8%	9%	nt	nt	nt
O=C(CNC(c1ccccc1)c1ccccc1)Nc1ccccc1Br	4	-11%	4%	-1%	-5%	-5
CNc1nc(Cl)nc(Nc2ccccc2)n1	40*	-1%	5%	2%	-5%	45*
Cc1c(C(=O)Nc2cccc(C(F)(F)F)c2)sc2nc[nH]c(=O)c12	nt	-1%	nt	nt	nt	nt
CC1CN(C(=S)NC(=O)c2ccc(Cl)cc2)CC(C)O1 (centres undefined)	-2	-27%	-10%	0%	nt	-4
Cc1ccc(-c2csc(NC(=O)CN3C(=O)CCC3=O)n2)cc1	14	0%	3%	-1%	-5%	17
COc1cc(C(=O)Oc2cccc(C=O)c2)cc(OC)c1OC	-1	-1%	-4%	4%	4%	3
Cc1cc(C)c(NC(=O)c2c(C)oc3c2C2=NCCN2C=N3)c(C)c1	nt	-2%	nt	nt	nt	nt
CCCOc1ccc(C(=O)CCC(=O)OCC(=O)N2CCN(S(=O)(=O)c3ccc(C)cc3C)CC2)cc1	nt	-7%	3%	nt	nt	nt
COc1ccc(CN(C)CC(=O)N2CCc3ccccc3C2)cc1	-2	1%	4%	11%	0%	-14
